# Over roughly 33,000 sequences, “E-score (-0.5 to 0.5)” has its median near -0.012; the highest 2% begin near 0.27. The sample holds the highest values, similar sequences and a random draw of the others, so the mix is not that of the screen.
# Molecular target: T1, Vhr1 (UniProt P40522)
# T1 sequence: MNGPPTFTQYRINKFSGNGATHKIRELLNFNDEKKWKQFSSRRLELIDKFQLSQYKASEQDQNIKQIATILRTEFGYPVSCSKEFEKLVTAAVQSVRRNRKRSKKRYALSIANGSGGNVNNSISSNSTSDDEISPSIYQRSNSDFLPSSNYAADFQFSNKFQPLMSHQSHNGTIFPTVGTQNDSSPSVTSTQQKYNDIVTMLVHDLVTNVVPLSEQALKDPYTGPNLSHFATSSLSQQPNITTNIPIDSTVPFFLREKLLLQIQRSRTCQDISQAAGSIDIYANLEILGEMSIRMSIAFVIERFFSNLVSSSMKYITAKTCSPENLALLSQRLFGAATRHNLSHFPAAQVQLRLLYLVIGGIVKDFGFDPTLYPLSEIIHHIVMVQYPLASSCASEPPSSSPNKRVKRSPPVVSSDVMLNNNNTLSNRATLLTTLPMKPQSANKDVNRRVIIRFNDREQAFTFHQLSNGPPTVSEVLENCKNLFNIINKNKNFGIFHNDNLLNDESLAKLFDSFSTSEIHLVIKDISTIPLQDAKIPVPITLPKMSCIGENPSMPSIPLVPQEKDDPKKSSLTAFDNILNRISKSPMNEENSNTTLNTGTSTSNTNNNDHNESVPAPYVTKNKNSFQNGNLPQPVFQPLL
# Experiment: PBM E-score (8-mer binding enrichment) (E-score (-0.5 to 0.5)); higher = stronger / more preferred TF binding
# Settings: protein concentration: 200 nM; construct: GST-full length
# Method: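 Universal 'all 10-mer' protein binding microarrays (Agilent AMADID 015681) probed with GST-tagged S. cerevisiae TFs (full-length or DBD) made by in vitro transcription/translation (PURExpress), about 100-200 nM. Bound TF was detected with fluorescent anti-GST. Each ungapped 8-mer (which stands for itself and its reverse complement) is scored by the PBM enrichment score (E-score), a modified Wilcoxon-Mann-Whitney statistic from -0.5 to +0.5, computed with the Universal PBM Analysis Suite. Scale: above 0.35 generally sequence-specific binding.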
row,Sequence,PBM E-score
1,GAAAGTTC,-0.349
2,ACGATTAG,0.045
3,ACACTCCC,0.0331
4,TCTACTCA,0.112
5,AATCACCT,0.312
6,ACAGTTGG,-0.02
7,ACCACCCA,0.192
8,AGGGAGTG,0.042
9,ATAAGAAG,-0.11
10,AGTCGGTA,-0.0272
11,ACATTCAT,0.0173
12,AACTCCTA,0.017
13,GGGGCCCA,-0.0152
14,CATACTCG,0.18
15,ACTCCGAG,0.357
16,CCGTCACA,-0.0936
17,CACAATGA,0.286
18,CAATCGTA,-0.029
19,GAGTCAGC,0.476
20,GCAAGTCA,0.279
21,ATGAGTCG,0.462
22,CCTCAGTC,0.0647
23,AGTCAGGA,0.355
24,CTACTTAA,-0.204
25,GGTGATTA,0.285

row,Sequence,PBM E-score
1,ATTCATGC,0.21
2,GCGGGGGA,-0.0987
3,GCTCATAA,0.0821
4,AGGTAATC,0.104
5,AACTATAC,0.114
6,CTCACCCC,0.318
7,CCCATTCG,0.00579
8,CGCGGCTC,0.278
9,ACCGAGTG,0.13
10,CGTAGTAA,-0.095
11,CTCACGCC,0.239
12,CGTCATGA,0.267
13,GCATCCAC,0.0832
14,GAACCTGA,0.0239
15,AGGGTCAC,-0.0656
16,ATCAAAGG,-0.0468
17,GACTTGTA,0.0565
18,AGACATAT,0.16
19,CGCGCGCA,0.259
20,CCCAACAG,-0.0293
21,ATAAAACA,-0.125
22,TAATCAAA,0.101
23,ACGGTAAT,-0.0641
24,AGTAAATC,0.0723
25,TCACCCAA,0.177

row,Sequence,PBM E-score
1,ACACATAC,0.29
2,AACACCGA,0.108
3,CGTGTCTA,0.124
4,ACCTGCCC,0.0405
5,GGTCGACA,-0.0223
6,CATACCCA,0.271
7,CTGATGAC,0.19
8,AACTACAC,0.0739
9,AGTGAGAC,0.0195
10,CTTTAGAA,-0.238
11,AACGTCAA,-0.269
12,ACCTGACT,0.374
13,AGTGAGTC,0.466
14,CCCCACCA,0.0983
15,CGTCCCAC,0.0371
16,CCCCACCG,0.188
17,ACGTCACC,-0.0531
18,CGCGGTCC,-0.137
19,GTCTGTAA,-0.0248
20,CGTTAGAA,-0.323
21,AGGAGACG,-0.176
22,CATATCGG,0.0424
23,GATGATTA,0.337
24,ACCACATA,0.125
25,AGTCGCTG,0.216

row,Sequence,PBM E-score
1,AGAGACTC,0.222
2,ACCTGGAC,0.0512
3,CTCAATAC,0.226
4,ACTCAGTA,0.281
5,ATGTCTCC,0.175
6,ATTCGGCC,0.0234
7,CGTAATCA,0.273
8,ACAGTCAT,0.318
9,GCGAAACC,-0.0227
10,TCTTCACA,0.0437
11,ACGATTAC,0.161
12,CTCCATCC,-0.162
13,CGTAGTCC,-0.0429
14,CCCGCCCA,0.301
15,AATCAGGT,0.268
16,ATTGAGTG,0.202
17,ACTCATAC,0.284
18,CGGAACCG,0.0495
19,CCCTGCAC,-0.0585
20,CAAGGGCC,-0.201
21,GCGGTCAC,-0.00992
22,CTTCTGCA,-0.194
23,CATTCCGA,0.0348
24,AGGAGTGA,0.00535
25,GCATATGA,0.19

row,Sequence,PBM E-score
1,ACGATGCC,-0.257
2,AGGTCACC,-0.16
3,GCGGGTCA,0.308
4,CCTGACAC,0.188
5,ACTCCCTC,0.0377
6,CCATCTGC,0.0983
7,CTAGCTGA,0.0125
8,ACTGACTA,0.295
9,AGGGCTCG,-0.079
10,ATGTGTTA,0.195
11,GGATATGA,0.289
12,AGTATATG,0.239
13,AATCTAGC,-0.218
14,GCTATGAC,0.201
15,ACAGTATG,0.277
16,CAATCAAG,0.00756
17,CGACTCCG,0.391
18,CGTGAGAC,0.0393
19,ACCTACGT,-0.0787
20,ATGAGTCC,0.389
21,CGTCTCGC,-0.0775
22,ATGATTCA,0.443
23,CTCATGAG,0.0895
24,CTAAGGAC,-0.0588
25,ATTAATCA,0.217

row,Sequence,PBM E-score
1,AGATGACC,-0.0573
2,ACATGACT,0.446
3,ATATCTGC,0.104
4,CTGAGCCA,0.247
5,ATTATTGC,-0.0063
6,AATTGAGT,0.272
7,CAGTCACA,0.348
8,GCTGTCCC,-0.206
9,CAAAGTTC,-0.0789
10,CAGATGTC,0.105
11,ATTAGCTA,0.0108
12,CCCACCCA,0.263
13,ATGATTAC,0.391
14,CCCTTAAC,-0.168
15,CAACAATG,0.168
16,ACCCTATG,0.136
17,GCCCACCC,0.284
18,CGCTCACA,0.137
19,ACAGTATA,0.11
20,CCTCGGCG,0.283
21,ACCATGAA,0.276
22,AAGACTAG,-0.209
23,CCGCGAAG,0.039
24,ATACTGAG,0.302
25,GGTGATGA,0.233

row,Sequence,PBM E-score
1,TCGACTAA,0.207
2,CTCACTGC,-0.102
3,CCCCTACG,-0.139
4,AGGGCCAA,-0.299
5,GCACCGAC,0.0173
6,CATGGTTA,0.215
7,CGTCATCA,0.0722
8,ATCAGGCC,-0.0546
9,ATCATATG,0.174
10,GGACGCTA,-0.324
11,ATGTGTCC,0.157
12,ATGAGCCA,0.271
13,AAGCTTTA,-0.237
14,AATGCTAC,0.072
15,CTATTGGA,-0.0419
16,CCACACTC,-0.0226
17,TAGTCAGA,0.258
18,GCTGTCAA,-0.125
19,TCAATTGA,-0.0329
20,GCATGCGA,0.159
21,ACATAGAC,0.0646
22,CCCGCCAC,0.321
